The list is not random: actives were taken first. Their share in the collection is about 21%.
ClpP mod – qHTS Assay for Activators of ClpP; ATP-dependent Clp protease proteolytic subunit (Bacillus subtilis (strain 168)), P80244; purified B. subtilis ClpP, FRET peptide cleavage, 20 min; Potency, µM (series often up to 57.5 µM), inactives show top-dose activity change, negative = active; hit rate 1.9% among 340,000; AID 651965, 2013; active = well fitted falling curve with a large enough effect; inconclusive = small, poorly fitted or top-dose-only effect; inactive = no such curve, though single readings can be large or run the other way; also: potency is read from the fitted curve at half-maximal effect; the source files actives as falling curves though it sought activators and does not explain the sign; nearly all actives have a fitted effect of over 65% in size
Target sequence (P80244 whole entry, looked up): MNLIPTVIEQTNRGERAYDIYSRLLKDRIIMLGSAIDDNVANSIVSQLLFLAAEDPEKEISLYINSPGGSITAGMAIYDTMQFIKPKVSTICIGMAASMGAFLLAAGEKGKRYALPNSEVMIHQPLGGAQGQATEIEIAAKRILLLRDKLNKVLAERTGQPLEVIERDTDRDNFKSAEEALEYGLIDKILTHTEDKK
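FRET quenching reversal measured ClpP activation: 10 microg/mL B. subtilis ClpP at pH 8 with the FRET-FV decapeptide, read at 430 nm after 320 nm excitation. The 20-min minus 0-min signal was scaled between DMSO/no-enzyme wells and ADEP (5.8 microM final).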
IL1B secr inh – qHTS for Inhibitors of Inflammasome Signaling: IL-1-beta AlphaLISA Primary Screen; activity change, % at 57.5 µM; hit rate 4.7% among 360,000; THP-1 LPS/ATP IL-1B secretion, AlphaLISA, 16 h; active compounds read low; in the data active = activity change below about -50%; inconclusive = mostly about -30% to -49%; also: % is scaled to controls: 0 for no effect and ±100 for the full control effect
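THP-1 cells pretreated 1 hr with compounds (up to 57.5 uM final), then stimulated with LPS (250 ng/mL final) plus ATP (1.25 mM final); secreted IL-1B measured by AlphaLISA after 16 hr, decreased signal indicating inhibition.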
D3 ag – qHTS of D3 Dopamine Receptor Agonist: qHTS; D3R DiscoveRx beta-arrestin cells, luminescence, 90 min; AID 652048, 2013; D(3) dopamine receptor (Homo sapiens), P35462; hit rate 0.58% among 410,000; max activation, %; in the data active = max activation above about 30%; also: 0% is about no effect
Target sequence (P35462 whole entry, looked up): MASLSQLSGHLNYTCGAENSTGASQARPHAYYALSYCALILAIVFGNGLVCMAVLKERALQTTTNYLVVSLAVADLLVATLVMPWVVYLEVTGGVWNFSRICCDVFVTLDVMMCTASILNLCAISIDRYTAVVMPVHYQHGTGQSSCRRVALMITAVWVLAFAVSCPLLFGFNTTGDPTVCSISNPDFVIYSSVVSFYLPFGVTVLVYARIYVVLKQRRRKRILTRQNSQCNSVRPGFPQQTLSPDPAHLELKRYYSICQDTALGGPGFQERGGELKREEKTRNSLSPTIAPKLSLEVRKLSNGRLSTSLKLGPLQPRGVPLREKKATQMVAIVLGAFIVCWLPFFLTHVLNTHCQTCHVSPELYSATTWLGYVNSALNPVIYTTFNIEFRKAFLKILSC
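Cells at 1500/well, incubated overnight, then treated with pinned compounds (dopamine as control) for 90 min at 37 degrees C. DiscoveRx reagent added for 30 - 60 minutes at room temperature; luminescence read.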
TDP1 cell noCPT – qHTS for Inhibitors of human tyrosyl-DNA phosphodiesterase 1 (TDP1): qHTS in cells in absence of CPT | Potency, µM (highest dose often 46.2 µM), for inactives: at the top dose activity change, negative = growth inhibition, most hits filed as inhibitors | DT40 Tdp1-/- hTDP1 cells, no CPT, ATP luminescence, 48 h | hit rate 15% among 420,000; also: potency is read from the fitted curve at half-maximal effect; % is scaled to controls: 0 for no effect and ±100 for the full control effect; nearly all actives have a fitted effect of over 55% in size
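DT40 Tdp1-/-;hTDP1 cells, no CPT (DMSO vehicle only), 400 cells/well; compounds pin-transferred; ≥48 hr, 37 °C; CellTiter-Glo 30 min RT dark, luminescence read.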
TDP1 cell CPT – qHTS for Inhibitors of human tyrosyl-DNA phosphodiesterase 1 (TDP1): qHTS in cells in presence of CPT. AID 686979, 2013. Potency, µM (titrated, usually from 46.2 µM), inactives show at the highest dose activity change, negative = growth inhibition, hits mostly inhibitors. hit rate 12% among 420,000. chicken DT40 Tdp1-/-;hTDP1 cells + 20 nM CPT, ATP luminescence, 48 h; also: potency is read from the fitted curve at half-maximal effect; % is scaled to controls: 0 for no effect and ±100 for the full control effect; nearly all actives have a fitted effect of over 55% in size
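Chicken DT40 Tdp1-/- cells complemented with human TDP1, 400 cells/well, exposed to compounds plus 20 nM camptothecin for at least 48 h at 37 C; viability read as ATP content by CellTiter-Glo luminescence.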
DRD3 antagonist – qHTS of D3 Dopamine Receptor Antagonist: qHTS; D(3) dopamine receptor (Homo sapiens), P35462; D3R cells, DiscoveRx beta-arrestin luminescence, antagonist mode; active compounds read low; max response, negative = inhibition, %; hit rate 2.5% among 360,000; AID 652054, 2013; in the data active = max response below about -50%; inconclusive = no clear call, values can overlap the other calls; also: % is scaled to controls: 0 for no effect and ±100 for the full control effect
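Cells plated overnight at 1500 cells/well, then exposed to library compounds with dopamine controls for 90 minutes at 37 degrees C. DiscoveRx reagent added for 30–60 minutes at room temperature; luminescence read, quantitative HTS format.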
Starred values were filed as active, the others as inactive; ! = not confirmed by another sample. Unless noted, calls follow the shape of the dose curve; as a rule, active = well fitted inhibition curve with a large enough effect; inconclusive = small, poorly fitted or top-dose-only effect; inactive = flat fitted curve, though single readings scatter.

`COc1cc(NS(=O)(=O)c2cnc(N)nc2)cc(OC)c1` gave ClpP mod -1%, D3 ag 10, TDP1 cell noCPT -9% and TDP1 cell CPT -1%.
`Cc1ccc(N2CC(C(=O)NCCS(=O)(=O)N3CCN(c4ccccc4F)CC3)CC2=O)cc1` (stereo unspecified) gave ClpP mod -2%, IL1B secr inh -4, D3 ag 6, TDP1 cell noCPT inconclusive, TDP1 cell CPT 15µM*! and DRD3 antagonist -1.
c1ccc(Cn2c(-c3ccccc3)c[n+]3c2SCCC3)cc1 was read as IL1B secr inh -21, D3 ag -8, TDP1 cell noCPT 2.3µM*, TDP1 cell CPT 2.9µM* and DRD3 antagonist 1.
Screening O=C(O)c1ccccc1-c1ccc(C(F)(F)F)cc1 returned D3 ag -18, TDP1 cell noCPT -9% and TDP1 cell CPT 3%.
For Cc1ccc(S(=O)(=O)Nc2cc3c(C(=O)OCc4ccccc4)c(C)oc3c3ccccc23)c(C)c1 the results were ClpP mod -2%, D3 ag 19, TDP1 cell noCPT inconclusive and TDP1 cell CPT inconclusive.
Screening CCN(CC)C(=O)CSc1nc(-c2ccco2)cc(C(F)(F)F)c1C#N returned ClpP mod 32µM*, IL1B secr inh -13, D3 ag -2, TDP1 cell noCPT inconclusive, TDP1 cell CPT inconclusive and DRD3 antagonist 15.
For COc1cc2c(cc1OC)[C@@H]1CC(=O)[C@@H](CC(C)C)CN1CC2 the results were D3 ag -18, TDP1 cell noCPT inconclusive and TDP1 cell CPT inconclusive.
Cc1ccccc1S(=O)(=O)NC(=O)C1(C)CCN1C(=O)C1CCCCC1 (stereo unspecified) was read as ClpP mod 0%, IL1B secr inh 27, D3 ag 1, TDP1 cell noCPT -3%, TDP1 cell CPT 1% and DRD3 antagonist 6.
Cc1nn(Cc2noc(C(=O)NC3CCC(C)CC3)n2)c(C)c1Br (stereo unspecified) was read as ClpP mod 0%, IL1B secr inh 10, D3 ag 0, TDP1 cell noCPT inconclusive, TDP1 cell CPT inconclusive and DRD3 antagonist 9.
Screening Cc1ccc(Cn2nnc3c(=O)[nH]c(C4CCN(S(=O)(=O)c5ccc(S(=O)(=O)NC6CC6)cc5)CC4)nc32)cc1 returned IL1B secr inh inconclusive, D3 ag -7, TDP1 cell noCPT inconclusive, TDP1 cell CPT inconclusive and DRD3 antagonist 9.
NC(=O)c1c(-c2ccc(Cl)cc2Cl)csc1NC(=O)Cc1ccccc1 was read as ClpP mod 2%, IL1B secr inh -3, D3 ag -7, TDP1 cell noCPT 9.2µM*, TDP1 cell CPT 8.2µM* and DRD3 antagonist 7.
Cc1ccc(C)c(NC(=S)N(Cc2cccc(Br)c2)CC2CCC(C(=O)O)CC2)c1 (stereo unspecified) was read as ClpP mod 1%, IL1B secr inh -4, D3 ag 1, TDP1 cell noCPT -3%, TDP1 cell CPT -12% and DRD3 antagonist 11.
COc1cc(C(C)=O)ccc1OCCCOc1cccc2cccnc12 was read as IL1B secr inh -11, D3 ag 9, TDP1 cell noCPT inconclusive, TDP1 cell CPT 18µM* and DRD3 antagonist 15.
Screening Fc1ccc(CCNC(=S)Nc2ccc(F)cc2)cc1 returned ClpP mod -1%, IL1B secr inh 2, D3 ag 3, TDP1 cell noCPT 18µM*, TDP1 cell CPT inconclusive and DRD3 antagonist -4.
`O=[N+]([O-])c1ccc(Cl)c(S(=O)(=O)/N=C(/Sc2ccc(Br)cc2)c2ccccc2)c1` gave ClpP mod 0%, TDP1 cell noCPT 2.8µM* and TDP1 cell CPT 6.3µM*.
Screening CCOC(=O)c1nnn(CC(=O)N2N=C(c3ccccc3)CC2c2ccccc2)c1C(=O)OCC (stereo unspecified) returned ClpP mod -11%, IL1B secr inh 21, D3 ag 1, TDP1 cell noCPT 18µM*, TDP1 cell CPT inconclusive and DRD3 antagonist -27.
`COc1ccc(C(=O)NC2CC2)cc1OC1CCN(C(C)CSC)CC1` (stereo unspecified) gave ClpP mod -1%, IL1B secr inh -13, D3 ag -2, TDP1 cell noCPT 26%, TDP1 cell CPT -8% and DRD3 antagonist 4.
Screening COc1cccc(C(O)c2cnc(C(C)C)n2C)c1 (stereo unspecified) returned IL1B secr inh -1, D3 ag 22, TDP1 cell noCPT -11%, TDP1 cell CPT 13% and DRD3 antagonist 15.
Screening Cc1nn(Cc2ccccc2)c(C)c1NC(=O)CSc1n[nH]c(C)c1[N+](=O)[O-] returned ClpP mod 1%, IL1B secr inh 11, D3 ag 6, TDP1 cell noCPT inconclusive, TDP1 cell CPT inconclusive and DRD3 antagonist -8.
Screening COC(=O)[C@H](Cc1ccc(O)cc1)NC(=O)Cn1cnc2c(OCc3ccccc3)ncnc21 returned ClpP mod -3%, IL1B secr inh 93, D3 ag 2, TDP1 cell noCPT 0%, TDP1 cell CPT 12% and DRD3 antagonist 18.
Cc1cc(C)cc(OCC(=O)N(Cc2ccc(N(C)C)cc2)C2CCS(=O)(=O)C2)c1 (stereo unspecified) was read as ClpP mod 22µM*, IL1B secr inh -17, D3 ag 9, TDP1 cell noCPT -25%, TDP1 cell CPT 3% and DRD3 antagonist 1.
Screening Cc1cc(C)nc(SCc2nnc(SCC(=O)Nc3nc(-c4ccccc4)cs3)n2C)n1 returned ClpP mod 0%, IL1B secr inh 3, D3 ag 3, TDP1 cell noCPT 26µM*, TDP1 cell CPT inconclusive and DRD3 antagonist 10.
`Cc1ccc(CN(Cc2ccco2)C(=O)c2ccc(Cl)cc2Cl)cc1` gave ClpP mod -1%, D3 ag -18, TDP1 cell noCPT inconclusive and TDP1 cell CPT inconclusive.
`Cc1[nH][nH]c(=O)c1C(c1c(C)[nH][nH]c1=O)c1cn(Cc2ccccc2Cl)c2ccccc12` gave ClpP mod 1%, IL1B secr inh 0, D3 ag -10, TDP1 cell noCPT 5.2µM*, TDP1 cell CPT 5.8µM* and DRD3 antagonist 0.
